Screens as filed in PubChem BioAssay.
The list is not random: actives were taken first. Their share in the collection is about 0.83%.
CtBP-E1A blk = inhibitors of CtBP/E1A interaction; actives 0.49% (n = 340,000); activity change, % (concentration not given with the values); AlphaScreen GST-E1A/His-CtBP binding, 1536-well; active compounds read low; AID 651724; note: % is set by controls: 0 for no effect and ±100 for the full control effect
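AlphaScreen with 125 nM GST-E1A and 125 nM His-CtBP (5X stocks) in Tris pH 8.0, 300 mM NaCl, BSA, Tween 20, TCEP. Compounds preincubated 2 h at 37 deg C, then glutathione donor/nickel acceptor beads added for 1 h at 37 deg C in dark.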
GLS inhibitor = glutaminase GLS (human) inhibition. O94925. GLS enzymatic activity, qHTS titration. AID 624170. actives 0.21% (n = 410,000). Potency, µM (titrated, usually from 45.5 µM), for the others: top-dose activity change, negative = inhibition, actives largely listed as inhibitors; active = well fitted inhibition curve with a large enough effect; inconclusive = small, poorly fitted or top-dose-only effect, or another doubt; inactive = no such curve, though single readings can be large or run the other way; note: potency is the fitted concentration of half-maximal effect; % is set by controls: 0 for no effect and ±100 for the full control effect
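Assay buffer: 45 mM KH2PO4 pH 8.2, 0.02% Tween-20. hKGA acts on L-glutamine (1 mM solution added); product glutamate is reported by an oxidase/peroxidase Amplex Red coupling, with fluorescence taken at baseline and 30 min.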
Menin MLL FP FL = menin-MLL binding inhibition, fluorescein peptide; AID 1766; FP activity change, % at 61.4 µM; Fluorescence polarization, fluorescein-MLL peptide displacement from menin; 290,000 tested, under 10 active; active = well fitted curve in the direction sought with a large enough effect in the polarisation, not every such curve was filed as active; inconclusive = small, poorly fitted or top-dose-only effect, or effect the other way, or a change in a side signal; inactive = no such curve, though single readings can be large or run the other way; the % refers to the polarisation; note: % of control where 0% means no effect
Menin MLL FP TR = displaces Texas Red mutant MLL peptide from human menin | Menin + Texas Red MLL mutant peptide, fluorescence polarization | Potency, µM (series often up to 61.6 µM), without a hit: at the highest dose FP activity change, negative = inhibition, usual class: inhibitors | actives 0.23% (n = 270,000); active = well fitted inhibition curve with a large enough effect in the polarisation, with a control signal flat, not every such curve was filed as active; inconclusive = small, poorly fitted or top-dose-only effect, or effect the other way, or a change in a side signal; inactive = no such curve, though single readings can be large or run the other way; the % refers to the polarisation; note: potency is the fitted concentration of half-maximal effect; % of control where 0% means no effect
Target sequence (O00255 whole entry, looked up): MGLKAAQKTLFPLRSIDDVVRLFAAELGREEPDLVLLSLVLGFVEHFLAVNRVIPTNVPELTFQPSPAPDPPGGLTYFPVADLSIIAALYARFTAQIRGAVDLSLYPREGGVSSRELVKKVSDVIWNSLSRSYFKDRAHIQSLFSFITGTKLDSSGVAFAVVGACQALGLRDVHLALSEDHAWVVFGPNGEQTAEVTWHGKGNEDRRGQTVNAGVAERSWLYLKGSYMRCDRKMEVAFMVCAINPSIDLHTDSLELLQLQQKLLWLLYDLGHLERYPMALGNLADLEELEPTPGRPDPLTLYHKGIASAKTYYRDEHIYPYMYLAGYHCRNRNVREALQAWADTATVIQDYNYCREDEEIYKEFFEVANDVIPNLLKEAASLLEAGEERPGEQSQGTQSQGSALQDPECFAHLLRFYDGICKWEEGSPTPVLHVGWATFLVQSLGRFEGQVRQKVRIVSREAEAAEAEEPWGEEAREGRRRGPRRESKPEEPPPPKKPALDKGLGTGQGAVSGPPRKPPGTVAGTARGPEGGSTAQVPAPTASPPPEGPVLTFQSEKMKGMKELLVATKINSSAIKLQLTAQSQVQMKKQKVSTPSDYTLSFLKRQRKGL
Six1-Eya2 inh = blocks human Six1 binding to Eya2; actives 0.56% (n = 360,000); activity change, % (test concentration not listed); Q15475+O00167; AlphaScreen GST-Six1/His-Eya2 binding, biochemical; active compounds read low; note: % is set by controls: 0 for no effect and ±100 for the full control effect
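Six1/Eya2 binding was read as AlphaScreen signal after compounds were pinned into GST-Six1 plus His-tagged Eya2 (5X stock 250/500 nM) in pH 8.0 Tris/NaCl/TCEP buffer, beads added, then incubated 1 h, 37 C, dark.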
CXXC DNA block = inhibitors of human MLL CXXC domain-DNA interaction | Potency, µM (series often up to 115 µM), inactives show at the top dose activity change, negative = inhibition, most hits filed as inhibitors | AID 2662 | Q03164 | MLL-CXXC / FITC-HOXA9 DNA fluorescence polarization | actives 0.037% (n = 290,000); active = well fitted inhibition curve with a large enough effect in the polarisation, with a control signal flat, not every such curve was filed as active; inconclusive = small, poorly fitted or top-dose-only effect, or effect the other way, or a change in a side signal; inactive = no such curve, though single readings can be large or run the other way; the % refers to the polarisation; note: potency is the fitted concentration of half-maximal effect
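Steps: dispense CXXC domain solution (7 uM) → pin compounds or unlabeled HOX-A9 DNA control → 5 min ambient → add FLSN-HOX-A9 solution (50 nM) → spin → 30 min ambient → fluorescence polarization. Tris pH 7.5/NaCl/DTT/BSA buffer.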
The depositor's hits bear a star; ? = inconclusive; nt = no result shown; ! = not confirmed by another sample; [ ] = remark or other dose. Cut-off read from the data, not from the text of the source, unless noted: active = activity change below about -65%; inconclusive = mostly about -30% to -63%; inactive = weaker than that.

SMILES	CtBP-E1A blk	GLS inhibitor	Menin MLL FP FL	Menin MLL FP TR	Six1-Eya2 inh	CXXC DNA block
Cn1c(=O)c(Nc2ccc(O)cc2)c2c3c(cccc31)C(=O)c1ccccc1-2	-73*	5%	?	?	-77*	3%
CC(=O)c1c(C)oc2ccc(NS(=O)(=O)c3ccc(C)cc3)cc12	3	-8%	0	?	2	-2%
O=C1C=C(N2CCOCC2)c2ccccc2C1=O	-24	3%	2	?	?	?
CCCCCC(=O)Nc1cc(S(=O)(=O)O)cc2cc(S(=O)(=O)O)cc(O)c12	-9	1.8µM*	nt	nt	?	nt
Cc1cccc(N=Nc2ccc(O)c3ncccc23)c1	-79*	29%	nt	?	-84*	3%
O=c1c2nc(Br)n([C@@H]3O[C@@H]4CO[P@@](O)(=S)O[C@H]4[C@H]3O)c2nc2[nH]c(-c3ccccc3)cn12	nt	nt	2	-15%	nt	nt
COc1ccc(Nc2ccccc2N)cc1	-18	10µM*	13	?	-14	18%
COc1cc(NC(=O)C2CCCN(S(=O)(=O)c3ccc4c(c3)CCCN4C(C)=O)C2)cc(OC)c1 (centres undefined)	-65*	4%	-1	19%	?	9%
Fc1ccc(-[n+]2nc(Nc3ccccc3)sc2-c2c3ccccc3cc3ccccc23)cc1	?	-16%	-5	?	?	?
COc1cc(/C=C(\C#N)C(=O)NCC2CCCO2)ccc1O (centres undefined)	6	34%	6	-1%	9	2%
CNc1n[nH]c(=S)s1	-3	14µM*	1	nt	0	0%
Cc1cccc(NC(c2ccc(O)cc2)c2ccc3ccc(C)nc3c2O)n1 (centres undefined)	?	17%	2	3%	-23	-2%
O=C(c1ccc(F)cc1)N1CCOCC1	nt	-9%	0	0%	-5	8%
CCCC1Nc2ccc(C(=O)O)cc2C2C=CCC12 (centres undefined)	-5	10µM*	?	-15%	?	-6%
O=C(N/N=C/c1cccc2cccnc12)c1ccccc1O	nt	-4%	7	nt	-92*	-7%
COc1cccc(/C=N/NC(=O)CNC(=O)COc2cccc(C)c2)c1O	nt	6%	5	nt	-73*	6%
COc1cc(/C=N/Nc2ncnc3sc4c(c23)CCC4)ccc1O	-83*	48%	4	?	-68*	15%
CCN(CC)c1ccc(/C=N/N2CCN(c3ccccc3OC)CC2)cc1	-21	57%	0	-3%	-67*	0%
O=C1c2cccc(Cl)c2C(=O)c2c1cccc2N1CCCC1	-90*	-8%	nt	nt	-91*	nt
CCN(CC)CCCNc1nc2ccccc2c2[nH]c3ccc(OC)cc3c12	-75*	-1%	nt	nt	?	nt
Nc1[nH]c(N=NC(=O)c2ccccc2O)c2ccccc12	?	25%	nt	-2%	-78*	3%
Cc1cc(/C=C(/C#N)c2nc3ccccc3[nH]2)c(C)n1-c1ccccc1C(=O)O	0	111%	?	?	?	2%
O=C(Nc1cccc(S(=O)(=O)N2CCOCC2)c1)C1CCCCN1S(=O)(=O)c1ccccc1 (centres undefined)	?	-1%	nt	nt	?	nt
CCCNC(=O)CCSc1nc(-c2ccc3c(c2)OCO3)cc(C(F)(F)F)n1	nt	2%	nt	nt	nt	nt
O=C(Nc1nc2ccc(F)cc2s1)c1ccccn1	-92*	-8%	1	9%	-77*	-13%
SMILES	CtBP-E1A blk	GLS inhibitor	Menin MLL FP FL	Menin MLL FP TR	Six1-Eya2 inh	CXXC DNA block
CC[C@H]1C(c2cccc(Cl)c2)=NN(c2ccccc2)[C@@H]1CO	nt	nt	22[94.6 µM]	?	nt	nt
O=C(CNC(=O)c1ccco1)N/N=C/c1ccc(O)cc1O	nt	8%	nt	nt	-86*	21%
CC1=Nc2ccccc2/C1=C/c1sc(=S)n(-c2cccc(C(=O)O)c2)c1O	-67*	-12%	?	29%	?	?
O=C(N/N=C/C=C\c1ccco1)c1ccccn1	10	141%	?	nt	-88*	-11%
CC(C)=CCC/C(C)=C\CC/C(C)=C\CC/C=C(\C)CC/C=C(\C)CCC=C(C)C	nt	6%	nt	nt	nt	nt
Oc1ccc(Nc2nc(-c3ccccc3)nc3ccccc23)cc1	-8	7.9µM*	-2	?	-16	14%
Cc1cc(-c2ccc(N=Nc3ccc4c(S(=O)(=O)O)cc(S(=O)(=O)O)c(N)c4c3O)c(C)c2)ccc1N=Nc1ccc2c(S(=O)(=O)O)cc(S(=O)(=O)O)c(N)c2c1O	nt	14µM*!	?	?	nt	4%
CCOC(=O)c1ccccc1NC(=O)CSc1cn(CC(=O)N2CCCCCC2)c2ccccc12	nt	4%	nt	nt	nt	nt
COc1cc(/C=C2\SC(c3ccccc3)=NC2=O)cc(Cl)c1O	-10	8.9µM*	?	?	-8	?
COc1cc(OC)c2c(c1)OC(=O)CC2c1ccccc1OC (centres undefined)	nt	nt	-28[94.6 µM]	16%[94.6 µM]	nt	nt
CCCCC1=CC2=C(OC(C)=O)C(=O)C(C)(OC(=O)c3ccco3)C(=O)C2=CO1 (centres undefined)	nt	nt	0	4%	nt	nt
COc1cc(Cl)c(NC(=O)CN(C)S(=O)(=O)c2ccc3[nH]c4c(c3c2)CCCC4)c(OC)c1	nt	7%	nt	nt	nt	nt
CNC1C(O)C2OC3OC(C)CC(=O)[C@@]3(O)O[C@H]2[C@H](NC)C1O (some centres undefined)	nt	nt	-1	17%	nt	nt
O=[N+]([O-])c1ccccc1N/N=C/c1c[nH]c2ccccc12	-78*	23%	3	?	-84*	-8%
O=C(N/N=C(\Cc1ncc[nH]1)c1ccccc1)c1ccncc1	-90*	?	-1	-5%	-82*	16%
O=C(N/N=C/c1cccc([N+](=O)[O-])c1)C1COc2ccccc2O1 (centres undefined)	nt	4%	-2	-3%	18	-12%
OC(CN1CCCCC1)c1cc(-c2ccccc2)on1 (centres undefined)	nt	1%	nt	nt	nt	nt
Cc1cc(C)cc(NC(=O)CN2C(=O)COc3ccc(S(=O)(=O)N4CCCC4)cc32)c1	nt	-8%	0	9%	-5	-5%
C(=N\Nc1nc2ccccc2[nH]1)/c1ccccc1	-1	?	1	?	-2	-9%
CO[C@H]1[C@@H](O)[C@H](N)[C@@H](O[C@H]2O[C@@H]([C@H](C)N)CC[C@H]2N)[C@H](O)[C@@H]1N(C)C(=O)CN	nt	1%	nt	nt	nt	nt
CCOC(=O)c1ccc(C#Cc2ccc3c(c2)C(C)(C)CCS3)nc1	nt	3%	1	1%	nt	?
Cc1cc(C(=O)N/N=C/c2cccs2)n[nH]1	4	-14%	-3	1%	-6	6%
C=CC#CC[N+]1(CC#Cc2ccccc2)CCOCC1	-14	-23%	-20	25µM*	23	51%
Cc1ccccc1/C=N/Nc1nc2ccccc2[nH]1	-8	20%	-1	4%	12	-4%
CCCCOc1ccc(-c2c(C#N)c(N)nc(SCC(N)=O)c2C#N)cc1	-1	-16%	2	13µM*	-5	-6%
Cc1cc(C)n2c(NC3CCCCC3)c(-c3ccccn3)nc2n1	?	16%	nt	nt	-78*	nt
O=C(Oc1coc(CSc2ncccn2)cc1=O)c1cccc([N+](=O)[O-])c1	1	4%	-2	16%	1	9%
